Compounds with a hit are over-represented: about 1.6% of the library has one in this group of screens.
KCNQ2 pot: KCNQ2 (rat) channel potentiation. CHO-K1 KCNQ2, FluxOR thallium flux fluorescence; stronger effect = higher value. B-score at 10 µM. 0.54% of 310,000 active. AID 2239;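 active = fluorescence ratio B-score at least 3 SD of library B-scores, with initial fluorescence B-score within 3 of them, cut at about 5.3 in these data; same plate scores as AID 2156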;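 note: B-score of peak minus minimum over baseline fluorescence ratio after K+ and Tl+ stimulus; positive B-score means potentiation of KCNQ2 with more thallium influx and brighter signal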
KCNQ2 block: blocks the rat KCNQ2 potassium channel; O88943; CHO-K1 KCNQ2, FluxOR thallium flux, 20 min; stronger effect = lower value; B-score at 10 µM; 1.1% of 310,000 active; AID 2156;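 active = fluorescence ratio B-score at most minus 3 library SDs, with starting brightness B-score within 2 library SDs, cut at about -5.5 in these data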
KCNQ2 block conf: rat KCNQ2 channel inhibition, confirmatory screen. shares compounds with KCNQ2 block. KCNQ2-expressing cells, thallium flux; stronger effect = lower value. activity change, negative = inhibition, % at 10 µM. 57% of 1,000 active. AID 493025;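 note: 0% = vehicle wells and values are ratio percent relative to vehicle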
KCNQ1 spec: KCNQ2 inhibitor that also affects human KCNQ1 channel. KCNQ1-expressing cells, FluxOR thallium flux fluorescence; stronger effect = lower value. shares compounds with KCNQ2 block. AID 493026. activity change, negative = inhibition, % at 10 µM. 15% of 1,000 active;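 active = activity change at least 3 SD of negative controls below their mean in both duplicate wells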;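 note: CHO cells stably transfected with KCNQ1 and depolarized by potassium stimulus; peak minus minimum fluorescence over baseline after thallium addition; 0% = vehicle negative control and -100% = blank without thallium stimulus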
Target sequence (P51787 whole entry, looked up): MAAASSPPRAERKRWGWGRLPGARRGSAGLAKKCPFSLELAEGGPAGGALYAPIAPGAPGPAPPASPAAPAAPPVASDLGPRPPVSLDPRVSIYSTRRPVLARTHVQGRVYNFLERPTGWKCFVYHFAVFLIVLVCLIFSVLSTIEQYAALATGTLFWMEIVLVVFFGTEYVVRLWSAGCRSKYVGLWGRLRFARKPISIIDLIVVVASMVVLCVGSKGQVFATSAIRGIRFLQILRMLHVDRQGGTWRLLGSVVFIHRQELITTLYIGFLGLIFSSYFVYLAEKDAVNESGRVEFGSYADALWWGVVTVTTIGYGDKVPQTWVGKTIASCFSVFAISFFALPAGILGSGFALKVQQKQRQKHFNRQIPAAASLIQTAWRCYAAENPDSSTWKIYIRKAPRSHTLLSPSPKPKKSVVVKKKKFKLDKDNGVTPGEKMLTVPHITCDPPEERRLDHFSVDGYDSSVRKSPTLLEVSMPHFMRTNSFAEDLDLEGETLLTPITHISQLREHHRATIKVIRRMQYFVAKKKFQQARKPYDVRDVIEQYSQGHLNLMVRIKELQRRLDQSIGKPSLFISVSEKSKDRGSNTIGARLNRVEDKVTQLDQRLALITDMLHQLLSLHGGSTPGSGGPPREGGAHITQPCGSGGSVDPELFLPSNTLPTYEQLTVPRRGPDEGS
CHO Tl ctr: counter-screen for KCNQ2 inhibitors: effect in parental CHO cells. shares compounds with KCNQ2 block. thallium flux counter-screen; stronger effect = lower value. activity change, % at 10 µM. 14% of 1,000 active;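 note: 0% = vehicle negative controls with stimulus buffer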
KCNQ2 inh confirm: blocks rat KCNQ2 current in automated patch clamp; AID 588531; shares compounds with KCNQ2 block; calls only at 10 µM; KCNQ2-expressing cells; 49% of 550 active
Active calls of the source: *; i = inactive; nt = no result given; + = active, no number. Unless noted, the rule behind the calls is not given here.

SMILES	KCNQ2 pot	KCNQ2 block	KCNQ2 block conf	KCNQ1 spec	CHO Tl ctr	others
CN1CCCCCC1C(=O)N1CCC(N2CCC(C(=O)N3CCOCC3)CC2)CC1 (stereo not given)	0.93	i	nt	nt	nt
COc1ccc(CCNC(=O)CCCc2nnc3n(C)c(=O)c4sccc4n23)cc1OC	nt	i	nt	nt	nt
COc1cccc(CNC(=O)CCCNC(=O)c2ccc(Cl)cc2)c1	nt	i	nt	nt	nt
C=C(C)CN1C(=O)C2(OCCO2)c2ccccc21	0.24	i	nt	nt	nt
CC(=O)c1sc(NC(=O)C2CC(=O)N(Cc3ccccc3)C2)nc1-c1ccccc1 (stereo not given)	nt	i	nt	nt	nt
O=[N+]([O-])c1cc(-c2cnc3ccccc3n2)ccc1Oc1ccc(F)cc1	-8.4	-8.4*	-20%*	i	i	KCNQ2 inh confirm=i
Cc1nn(C)c(C(=O)Sc2ccccc2)c1[N+](=O)[O-]	-7.9	-7.9*	-33%*	i	i	KCNQ2 inh confirm=i
COc1ccc(C(=O)N(CCc2ccccc2)Cc2ccccc2)cc1S(=O)(=O)N1CCOCC1	nt	i	nt	nt	nt
Cc1ccc(CN2CCN(/N=C/c3ccc(C(=O)O)cc3)CC2)c(C)c1	-7.3	-7.3*	-26%*	i	i	KCNQ2 inh confirm=+
CCN(c1ccccc1)S(=O)(=O)c1ccc(C(=O)Oc2ccc(C(C)=O)cc2)cc1	1.1	i	nt	nt	nt
CCN(CC)c1ccc(NC(=S)NCC2CCCO2)cc1 (stereo not given)	1.3	i	nt	nt	nt
CCCCCNC(=O)CCc1ccccc1	0.05	i	nt	nt	nt
CCc1ccc(NC(=O)C2CCCCC2C(=O)O)cc1 (stereo not given)	0.17	i	nt	nt	nt
CC(C)CN(C(=O)CN(C)C(=O)c1ccco1)c1c(N)n(CC(C)C)c(=O)[nH]c1=O	nt	i	nt	nt	nt
CCn1c2ccccc2c2cc(NC(=O)CN3CCCC3)ccc21	3.4	i	nt	nt	nt
CC1=CC(C)(C)N(C(=O)c2ccccc2)c2ccc(C)cc21	nt	i	nt	nt	nt
COc1ccc(NC(=O)c2ccc(Oc3ncccn3)cc2)cc1	1.1	i	nt	nt	nt
CC(NC(=O)c1cccs1)C(S)c1ccccc1 (stereo not given)	-11	-11*	i	i	i
Cc1cc(N2CCC(C)CC2)n2ncc(-c3ccccc3)c2n1	-8.3	-8.3*	-16%*	i	i	KCNQ2 inh confirm=i
Cc1nc2ccccc2c(=O)n1/N=C/c1cn(-c2ccccc2)nc1-c1cccs1	-9.1	-9.1*	-36%*	i	i	KCNQ2 inh confirm=i
CCOc1[nH]n(-c2ccccc2)c(=O)c1C=Nc1ccc(OC)cc1	0.02	i	nt	nt	nt
COCCNC(=O)C(c1ccc(O)cc1)N(Cc1ccccc1)C(=O)CCC(=O)Nc1nccs1 (stereo not given)	0.01	i	nt	nt	nt
CCc1nc2ccc(F)cc2c(C(=O)NC2CCCCC2C)c1C (stereo not given)	-7.1	-7.1*	-26%*	i	i	KCNQ2 inh confirm=+
COc1cccc(/C=C/C(=C2/C(=O)N(c3ccccc3)N=C2C)c2ccc(C)cc2)c1OC	nt	i	nt	nt	nt
CCNc1ccc(C(=O)NN=C2CCCC2)cc1[N+](=O)[O-]	nt	i	nt	nt	nt
SMILES	KCNQ2 pot	KCNQ2 block	KCNQ2 block conf	KCNQ1 spec	CHO Tl ctr	others
Cc1cc(C)c2nc(-c3cccc(Cl)c3)c(C)c(C(=O)N3CCOCC3)c2c1	-8.8	-8.8*	-28%*	i	i	KCNQ2 inh confirm=+
O=C(NCCC1=CCCCC1)c1cc(-c2ccncc2)nc2ccccc12	nt	i	nt	nt	nt
Cc1nn(C)c(C(=O)N/N=C/c2ccccn2)c1[N+](=O)[O-]	0.06	i	nt	nt	nt
Cc1ccccc1OCC(=O)OCC(=O)Nc1cc(S(=O)(=O)N2CCCCC2)ccc1Cl	nt	i	nt	nt	nt
CCCCCCCOC1(c2ccccc2)OC(=O)c2ccccc21 (stereo not given)	-8.5	-8.5*	-22%*	i	i	KCNQ2 inh confirm=i
COc1c(Cl)cc(Cl)cc1CNCc1ccccc1	nt	i	nt	nt	nt
CC1CCCCN1CCCNC(=O)c1cc(Br)c(Br)[nH]1 (stereo not given)	nt	i	nt	nt	nt
C=C(C)c1cccc(C(C)(C)NC(=O)Nc2cc(C)ccc2OC)c1	1.9	i	nt	nt	nt
COc1ccc(NC(=O)NNS(=O)(=O)c2ccc(OC)c(OC)c2)c(OC)c1	nt	i	nt	nt	nt
Cc1ccc(NC(=O)C(NC2CCCc3ccccc32)c2ccccc2)cc1Cl (stereo not given)	-8.9	-8.9*	i	i	i
O=C(c1cc2ccccc2o1)N(Cc1ccco1)Cc1cccs1	-12	-12*	-41%*	-40%*	-32%*	KCNQ2 inh confirm=i
CCOC(=O)c1c(-c2cccs2)csc1NC(=O)CN1CC(C)OC(C)C1 (stereo not given)	-8.1	-8.1*	-19%*	i	i	KCNQ2 inh confirm=i
Cc1c(C)c2ccc(OC(C)C(=O)N3CC[C@@]4(O)CCCC[C@H]4C3)cc2oc1=O (stereo not given in full)	nt	i	nt	nt	nt
Cc1cc(C)c(N=C2CCCN2Cc2ccccc2)c(C#N)c1	-8.8	-8.8*	-32%*	i	i	KCNQ2 inh confirm=+
COc1cc(NC(=O)c2cccc(C)c2)c(OC)cc1NC(=O)CN1CCOCC1	0.93	i	nt	nt	nt
CCOC(=O)C1CCN(C(=O)c2cc3c(=O)n4ccccc4nc3n2C)CC1	nt	i	nt	nt	nt
CSCCC(NS(=O)(=O)c1ccc(C)cc1)C(=O)N1CCN(S(=O)(=O)c2ccc(F)cc2)CC1 (stereo not given)	0.08	i	nt	nt	nt
NC(=O)CC(NC(=O)c1cccc(Br)c1)c1ccc(NC2CCC2)c([N+](=O)[O-])c1 (stereo not given)	nt	i	nt	nt	nt
Cc1cc(NC(=O)CC2(CC(=O)O)CCCC2)n(C)n1	nt	i	nt	nt	nt
COc1ccc2cc(S(=O)(=O)NCc3cccnc3)ccc2c1	2.2	i	nt	nt	nt
CC1=NN(C(=O)c2ccccc2)C(O)(c2ccc(Br)cc2)C1 (stereo not given)	1.1	i	nt	nt	nt
Cc1nnc(SC(C)C(=O)NC2CCCc3ccccc32)n1-c1ccccc1 (stereo not given)	-6.6	-6.6*	-37%*	i	i	KCNQ2 inh confirm=+
C=CCn1c(/N=C/c2ccc(N(C)C)cc2)nc2ccccc21	-7.3	-7.3*	i	i	i
Cc1ccccc1N(CC(=O)N/N=C/c1cc(Br)c(C)o1)S(C)(=O)=O	0.83	i	nt	nt	nt
COc1ccc(C(=O)COC(=O)[C@H](C)Nc2ccc(C(F)(F)F)cc2[N+](=O)[O-])cc1	0.01	i	nt	nt	nt
SMILES	KCNQ2 pot	KCNQ2 block	KCNQ2 block conf	KCNQ1 spec	CHO Tl ctr	others
COc1ccc(C2CC(=O)c3c(O)cc(O)cc3O2)c(CC=C(C)C)c1OC (stereo not given)	-13	-13*	-34%*	i	i	KCNQ2 inh confirm=+
Cc1ccc(-c2csc(NC(=S)NC(=O)c3cccs3)n2)cc1	3.8	i	nt	nt	nt
CCOc1ccc(C(=O)Nc2cccc(-c3nc4cccnc4o3)c2)cc1Cl	-10	-10*	i	i	i
Cc1ccc(C)c(CN2CCC(CNC(=O)CCc3nnc4ccc(N5CCC(C)CC5)nn34)CC2)c1	0.68	i	nt	nt	nt
O=C(NCCc1ccccc1)c1ccc(NS(=O)(=O)c2ccc3[nH]c(=O)[nH]c3c2)cc1	0.2	i	nt	nt	nt
COc1ccc(-c2n[nH]c(C)c2-c2cnn(-c3ccccc3)c2)c(O)c1	-8	-8*	i	i	i

Bioassay records: PubChem BioAssay, Johns Hopkins Ion Channel Center
